From PubChem
Hits are enriched below; roughly 3% of the tested compounds scored in any of these assays.
TRPM1 prom inh: inhibitors of MITF-dependent TRPM1 promoter reporter, primary screen, cell-based, SK-MEL-5, single point, luciferase | SK-MEL-5 TRPM1 promoter luciferase, 24 h | inhibition, % at 12.5 µM | 0.83% of 330,000 active;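 active means mean inhibition across replicates of 60% or more, whatever share of single replicates reaches that level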
TWEAK-Fn14 inh: inhibitors of TWEAK-Fn14 signaling, primary screen, luciferase reporter cells, uHTS. TWEAK-stimulated Fn14 reporter cells, luciferase luminescence, 8 h. inhibition, % at 10 µM. 2% of 360,000 active. AID 1159606, 2016; in the data active means inhibition above about 50%
MITF act: activators of MITF-driven TRPM1 promoter reporter, primary screen, cell-based, SK-MEL-5, luciferase, single point; SK-MEL-5 TRPM1-promoter luciferase, 24 h; % of positive control, neutral wells = 0; activation, % at 12.5 µM; 0.75% of 300,000 active; AID 588334, 2011;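 active means mean activation of at least 80% with every replicate also reaching 80%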;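 further: 0% = neutral control wells and 100% = parthenolide positive control wells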
EBV LMP1 NFkB: EBV LMP1-driven NF-kappaB luciferase reporter inhibitors, primary screen, cell-based, luminescence, single point; LMP1-induced NF-kappaB luciferase reporter cells; inhibition, % at 12.5 µM; AID 504558, 2011; 0.69% of 350,000 active; in the data active means inhibition above about 41%;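 further: 0% = neutral control wells and 100% = reference inhibitor control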
LGR2 antag: inhibitors of bursicon-induced LGR2 CRE-luciferase signal, primary screen, cell-based, HEK293, CRE-luciferase reporter, bursicon stimulation; Drosophila bursicon receptor LGR2 (rickets); bursicon-stimulated, 4 h; inhibition, % at 9.99 µM; 0.35% of 380,000 active;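 active means drop in luminescence signal, shown as inhibition above about 50% in the replicate tests, limit read from the data, passing the limit was not always enough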;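 further: agonist challenge used bursicon conditioned medium at about half maximal strength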
TROY NFkB inh: inhibitors of TROY-driven NF-kB signaling, primary screen, Q293 LMP1-TROYcd cells, NF-kB luciferase, uHTS; Q293 LMP1-TROYcd NF-kB luciferase reporter, 4 h; inhibition, % at 10 µM; 0.98% of 360,000 active;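 active means compounds whose plate-normalised and pattern-corrected inhibition of the luciferase reporter signal at the single screening dose is 50% or more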
An asterisk follows results filed as active; nt = not tested or not shown; ! = not active in a repeat.

SMILES	TRPM1 prom inh	TWEAK-Fn14 inh	MITF act	EBV LMP1 NFkB	LGR2 antag	TROY NFkB inh
Cc1ccccc1C1=NC(C(F)(F)F)(C(F)(F)F)c2c(n(C)c(=O)n(C)c2=O)N1	3.7	-2.5	-2.9	-7.4	11.2	-4.3
COC(=O)C1C(=O)c2c([nH]c(C(=O)OC3CCCCC3)c2C)CC1C (stereo not given)	-88.8	-21.7	93.9*	-47.1	-58.9	-17.8
Nc1ccc(C(=O)N/N=C/c2ccccc2)cc1	-78.4	-1.1	84.3*	-15.3	nt	-36.6
COc1cc(C2CC(=O)c3c(ccc4ccccc34)N2)ccc1O (stereo not given)	6.7	19.7	-7.7	-15.2	9.5	8.0
COc1ccc(/C=C/c2c([N+](=O)[O-])c(=O)n(C)c(=O)n2C)cc1OC	0.9	-15.6	2.2	-0.7	10.6	-9.3
O=C(N/N=C/c1ccc([N+](=O)[O-])o1)c1sc2ccccc2c1Cl	77.7*	8.9	-76.7	-3.9	2.2	10.7
COCC(=O)Nc1ccc2c(c1)[C@@H]1C[C@@H](CC(=O)NCc3ccccc3F)O[C@@H](CO)[C@@H]1O2	nt	nt	nt	nt	17.3	nt
C[C@@H]1CN([C@H](C)CO)C(=O)c2cc(NC(=O)Nc3ccc(F)cc3)ccc2O[C@H]1CN(C)S(=O)(=O)c1ccc(F)cc1	nt	nt	nt	nt	11.7	nt
CCOC(=O)N1CCN(C(=O)/C(=C/c2ccc(OC)cc2)NC(=O)c2ccccc2)CC1	-4.6	1.6	nt	-4.6	nt	12.6
Cc1ccc2nc(SCC3CCCCO3)[nH]c2c1 (stereo not given)	5.9	71.0*	-5.6	36.8	10.5	32.8
Cc1ccc(N2CC(C(=O)Nc3ccc4c(c3)OCCO4)CC2=O)cc1 (stereo not given)	3.1	59.4*	-1.0	-3.2	-1.3	49.7
c1ccc2c(c1)OCC(CNc1ncnc3sccc13)O2 (stereo not given)	6.8	50.7*	-0.7	18.6	-11.6	-0.2
Cc1ccc2nc(-c3ccncc3)c(Nc3ccccc3)n2c1	2.4	-35.8	-4.2	-30.6	1.0	8.2
COc1cccc(/C=N/n2c(N)c(S(=O)(=O)c3cccs3)c3nc4ccccc4nc32)c1	-11.5	11.8	nt	-9.1	nt	0.4
CC(c1ccco1)N(C(=O)COc1ccc(Cl)cc1Cl)c1ccccn1 (stereo not given)	-101.3	84.2*	104.7*	-21.3	5.0	62.2*
CCC(=O)N1[C@@H]2c3cccc(=O)n3C[C@H]1[C@H](CO)[C@H]2C(=O)NC1Cc2ccccc2C1	nt	nt	nt	nt	-10.8	nt
C/C(=N\Nc1cccc2cccnc12)c1ccc(N)cc1	-11.5	49.8	16.1	-38.0	-37.2	61.7*
CN1CCN(CC(=O)c2cc(C(C)(C)C)c(O)c(C(C)(C)C)c2)CC1	-11.4	-9.7	12.5	86.2*	11.1	0.3
Cc1cnc(C(=O)Nc2ccc(F)cc2)cn1	-48.3	-6.1	51.8	5.9	nt	-53.1
COCC(=O)N(C[C@H]1N[C@@H](CO)[C@@H]1c1ccc(-c2cccnc2)cc1)C(C)C	nt	nt	nt	nt	-7.5	nt
O=C(COc1ccccc1Br)Nc1ccc2c(c1)OCCCO2	-107.6	-2.9	107.8*	-34.1	-89.5	-28.4
N#C/C(=C\c1cccs1)C(=O)NCc1ccccc1	-6.7	-10.7	4.6	1.9	-20.4	-42.4
O=C(Cc1ccccc1F)Nc1nc(-c2ccc(F)c(F)c2)cs1	-83.6	22.5	83.2*	-23.2	-48.1	72.0*
COc1cccc(-c2csc(N3CCN(C(=O)Nc4ccccc4Cl)CC3)n2)c1	-10.5	-7.0	13.9	-7.5	-19.1	13.0
Cc1cccc(C)c1OCc1cc(C(=O)N2CC3C[C@@H]4CC2C[C@H](C3)C4)no1	-114.9	-21.2	114.6*	-11.9	-66.0	-45.2
N#Cc1cc(C#N)c(N2CCN(c3ccccn3)CC2)nc1N	-97.3	-21.0	98.5*	-15.0	-62.3	-13.1
O=C(CCCN1C(=O)/C(=C/c2cccs2)SC1=S)NNC(=O)c1cccnc1	6.8	-1.6	-8.1	-0.4	-5.5	13.9
